According to ChEMBL document CHEMBL4513216, “Probing the Open Global Health Chemical Diversity Library for Multistage-Active Starting Points for Next-Generation Antimalarials” (ACS Infect Dis, 2020):
About 8,600 (12%) of roughly 69,000 compounds showed an effect of 50% or more. Many of the other results were omitted from the sample, so strong results are more common in it than they were.

system: Plasmodium berghei; assay: Screen against P. berghei liver stage (PbLuc), transformed with Luciferase, at 10uM; assay type: functional, HepG2; details: tested at 10 uM

**Q.** Which INHIBITION does the source give for CCSc1ncc(CN2CCN(c3ccc(C#N)cc3)C(=O)C2)cn1 here?
**A.** 3.73%

**Q.** For CNC(=O)NCC(CO)Cc1ccccc1OC(F)(F)F (configuration not stated), which INHIBITION is on record?
**A.** 16%

**Q.** Cc1noc(C)c1CN(C)C(=O)Nc1cnn(CC2CCCO2)c1 (configuration not stated) was tested. Which INHIBITION did it give?
**A.** 18.4%

**Q.** How did the INHIBITION turn out when O=S1(=O)CCC(S(=O)(=O)c2cccc(S(=O)(=O)N3CCCCCC3)c2)C1 (configuration not stated) was run?
**A.** 50.2%

**Q.** CN(C)c1nccc(N2CCO[C@H]3CN(Cc4ccco4)C[C@H]32)n1 was tested. Which INHIBITION did it give?
**A.** -23.4%

**Q.** For Fc1cnc(N2C[C@@H]3COC[C@]3(COc3ccccn3)C2)nc1, which INHIBITION is on record?
**A.** 43.1%

**Q.** Which INHIBITION does the source give for Cc1cc(-c2cnc(C(C)C)nc2CN(C)C(=O)c2ccccn2)on1 here?
**A.** 30.4%

**Q.** For CNS(=O)(=O)c1cccc(C(C)NCc2nccn2C(C)C)c1 (configuration not stated), which INHIBITION is on record?
**A.** 23.5%

**Q.** CCCNC(=O)CCC(=O)N1CCC(c2noc3cc(F)ccc23)CC1 was tested. Which INHIBITION did it give?
**A.** 21.8%

**Q.** Which INHIBITION does the source give for CCCn1nc(C2CCNCC2)n(Cc2ccccc2)c1=O here?
**A.** 26.8%

**Q.** How did the INHIBITION turn out when Cc1ccc2c(c1)SCC(=O)N2CC(=O)N1CCC[C@H]1c1nc(C)no1 was run?
**A.** 74%

**Q.** For O=C1NC2(CCN(CCO)CC2)CC1c1ccccc1 (configuration not stated), which INHIBITION is on record?
**A.** 21.6%

**Q.** Cc1nn(C)c2ncnc(N3CCCC(OCc4ccccn4)C3)c12 (configuration not stated) was tested. Which INHIBITION did it give?
**A.** -46.6%

**Q.** Cc1cc(Br)c2c(c1)C1(CC(=O)Nc3c1cnn3C(C)C)C(=O)N2 (configuration not stated) was tested. Which INHIBITION did it give?
**A.** -34.8%

**Q.** How did the INHIBITION turn out when CC(=O)N1CCN(CCNc2ncc(Br)cc2C)CC1 was run?
**A.** 54.4%

**Q.** With O=C(CCc1ccsc1)N1CCC(Nc2cccnn2)CC1 as the compound, how does the INHIBITION read?
**A.** 25.1%

**Q.** For COCCN(Cc1ccccn1)C(=O)Nc1cccnc1-n1cccn1, which INHIBITION is on record?
**A.** 9.4%

**Q.** With CC(C)CNC(=O)[C@H]1CCS(=O)(=O)[C@@H]2CN(CC(C)C)C[C@H]12 as the compound, how does the INHIBITION read?
**A.** 23.3%

**Q.** How did the INHIBITION turn out when Cc1cc(C(F)(F)F)nc(N2CCN(Cc3nccn3C)CC2)n1 was run?
**A.** 74%

**Q.** For CC1CCc2nc(O)c(C(=O)NCCc3cccs3)cc2C1 (configuration not stated), which INHIBITION is on record?
**A.** -111%

**Q.** How did the INHIBITION turn out when Cc1ccc(N2CCCC(NCc3sccc3C)C2)nn1 (configuration not stated) was run?
**A.** 36.1%

**Q.** N#Cc1cccc(CN2CCN(Cc3cscn3)CC2)c1 was tested. Which INHIBITION did it give?
**A.** 66.4%

**Q.** Which INHIBITION does the source give for Cc1csc2ncc(-c3ccnc(N4CCCN(C)CC4)n3)c(=O)n12 here?
**A.** 26.3%

**Q.** For Cc1cc(-c2cnc(NCc3cccnc3)nc2C(C)C)on1, which INHIBITION is on record?
**A.** 69.4%

**Q.** With CC(NC(=O)NCCCn1cccn1)c1ccncc1 (configuration not stated) as the compound, how does the INHIBITION read?
**A.** 36.3%

**Q.** With CCN(C(=O)CN1CCn2c(C)nnc2C1)C1=CCCCC1 as the compound, how does the INHIBITION read?
**A.** -6.46%

**Q.** How did the INHIBITION turn out when CCN(CCn1cccn1)C(=O)CN1C(=O)OC[C@@H]1C(C)C was run?
**A.** 64.5%

**Q.** Which INHIBITION does the source give for Cc1cc(C)nc(Nc2cc(C3CCCN(C)C3)nc(C)n2)n1 (configuration not stated) here?
**A.** 46.1%

**Q.** For O=C(COc1ccccc1F)NCCC(O)c1ccoc1 (configuration not stated), which INHIBITION is on record?
**A.** -16.9%

**Q.** Which INHIBITION does the source give for C=C(C)COc1ccccc1C(=O)NCCCc1nnn[nH]1 here?
**A.** 31.2%

**Q.** For CC(NC(=O)Nc1cccnc1N1CCCC1)c1ccncc1 (configuration not stated), which INHIBITION is on record?
**A.** 7.12%

**Q.** With CN1[C@@H](c2ccccc2)[C@@H](C(=O)NCc2ccncc2)C[C@@]1(C)C(=O)O as the compound, how does the INHIBITION read?
**A.** 39.6%

**Q.** For O=C1CC(NS(=O)(=O)c2cccc(F)c2)CN1 (configuration not stated), which INHIBITION is on record?
**A.** 10.7%

**Q.** How did the INHIBITION turn out when COc1ncnc2c1CCN(Cc1cccs1)CC2 was run?
**A.** -0.804%

**Q.** How did the INHIBITION turn out when Cn1nc(C2CCCC2)c(-c2ccc3c(c2)OCO3)c1N was run?
**A.** 48%

**Q.** How did the INHIBITION turn out when Cc1cc(-c2nn(C)c(Cl)c2CN2CCOC(C(=O)O)C2)no1 (configuration not stated) was run?
**A.** 17.6%

**Q.** Which INHIBITION does the source give for Cn1ncc2c1C(COCC1CC1)CN(S(C)(=O)=O)C2 (configuration not stated) here?
**A.** 33.4%

**Q.** With O=C(Cc1ccccc1)N1CCC2(CC1)CN(c1ncccn1)CCO2 as the compound, how does the INHIBITION read?
**A.** 50.9%

**Q.** Which INHIBITION does the source give for O=C(NCC1CC1)c1cc2c(s1)CCN2C(=O)c1cccnc1 here?
**A.** -26.1%

**Q.** For CCc1nccn1-c1nccnc1C1CCN(C(=O)COC)CC1, which INHIBITION is on record?
**A.** 67.7%

**Q.** How did the INHIBITION turn out when O=C1CN(CC2CC2)Cc2nc(NCc3ccccc3)sc21 was run?
**A.** 29.3%

**Q.** Which INHIBITION does the source give for Cc1n[nH]c(C)c1S(=O)(=O)N1CCC(Oc2ccccc2F)CC1 here?
**A.** 1.62%

**Q.** With CCCn1[nH]c(CNc2cccc(Cl)c2)nc1=O as the compound, how does the INHIBITION read?
**A.** 46.4%

**Q.** With CC(C)CNC(=O)c1[nH]nc(C2CC2)c1Br as the compound, how does the INHIBITION read?
**A.** -7.46%

**Q.** For O=C1CC[C@H](C(=O)N(CCc2ccccc2)C2CCOC2)N1 (some centres not stated), which INHIBITION is on record?
**A.** 55%

**Q.** Which INHIBITION does the source give for Cc1nn(C)cc1-c1cc(C(=O)NCC(C)(C)c2ccc(F)cc2)n[nH]1 here?
**A.** 5.75%

**Q.** Which INHIBITION does the source give for CCn1nc(C)c2c1cnn2CCNS(=O)(=O)c1cccs1 here?
**A.** 60.7%

**Q.** Which INHIBITION does the source give for COc1ccccc1N1CCN(C(=O)CCn2nnnc2C)CC1(C)C here?
**A.** 51.8%

**Q.** With CC(Cc1cccs1)NC(=O)CCn1cccn1 (configuration not stated) as the compound, how does the INHIBITION read?
**A.** 9.14%

**Q.** CC(CNC(=O)c1cnc[nH]1)Oc1ccc(Cl)cc1 (configuration not stated) was tested. Which INHIBITION did it give?
**A.** 20.9%

**Q.** Which INHIBITION does the source give for CSc1nsc(NC(=O)c2cc(C3CC3)nn2C)n1 here?
**A.** -64.85%

**Q.** CCNc1ncc(C(=O)NCCc2ccc(C)c(C)c2)cn1 was tested. Which INHIBITION did it give?
**A.** -4.21%

**Q.** O=C(O)c1cc(Br)cnc1OCC1CC1 was tested. Which INHIBITION did it give?
**A.** 14.4%

**Q.** For CCCC(O)CN1CCC(=O)N(CC2CC2)Cc2cc3c(cc21)OCO3 (configuration not stated), which INHIBITION is on record?
**A.** 10.9%

**Q.** For CN1CCN(CC2(O)CCCN(S(=O)(=O)c3cn[nH]c3)CC2)CC1 (configuration not stated), which INHIBITION is on record?
**A.** 29.6%

**Q.** With Cc1nccn1C1CCCN(C(=O)CCOCC(F)(F)F)C1 (configuration not stated) as the compound, how does the INHIBITION read?
**A.** 1.15%

**Q.** For CN(Cc1cc2n(n1)CCNC2)Cc1noc(C2CCC2)n1, which INHIBITION is on record?
**A.** 51%

**Q.** How did the INHIBITION turn out when Cc1ccoc1C(=O)NCC(c1ccccc1Cl)N1CCOCC1 (configuration not stated) was run?
**A.** 30.5%

**Q.** With O=C1N(CC2CC2)CCC12CCN(c1ncccn1)CC2 as the compound, how does the INHIBITION read?
**A.** -2.6%

**Q.** CC(C1CC1)N(C)C(=O)CCn1cccn1 (configuration not stated) was tested. Which INHIBITION did it give?
**A.** 49%

**Q.** Cc1cccc(Nc2cc(C)nc(C3CCCCN3CC(N)=O)n2)n1 (configuration not stated) was tested. Which INHIBITION did it give?
**A.** 18.9%

**Q.** How did the INHIBITION turn out when C[C@H]1C[C@@H]2CCN(C(=O)c3cnccn3)C[C@H]2O1 was run?
**A.** 7.31%

**Q.** How did the INHIBITION turn out when O=C(CN1C(=O)CCNC1=O)N1CCC(c2ccc(F)cc2)C1 (configuration not stated) was run?
**A.** 33.4%

**Q.** For CCOCC1CN(C(=O)N2CCCC2)Cc2cnn(C)c21 (configuration not stated), which INHIBITION is on record?
**A.** 21.4%

**Q.** How did the INHIBITION turn out when CC(C)N(C)Cc1cnc2n1CCN(Cc1ccc(F)cc1)C2 was run?
**A.** 17.4%

**Q.** For COCCN(Cc1ccoc1)S(=O)(=O)c1ccc(OC)c(Cl)c1, which INHIBITION is on record?
**A.** 25.4%

**Q.** How did the INHIBITION turn out when CN(Cc1ccc(Cl)s1)C1CCCN(c2cccnn2)C1 (configuration not stated) was run?
**A.** 17.4%
